# Source: PubChem BioAssay (Sanford-Burnham Center for Chemical Genomics)
# Peg3 prom inh: reduces Peg3 promoter-driven luciferase expression in HeLa; inhibition, % at 20 µM; AID 588405; HeLa PEG-Prom luciferase reporter, luminescence, overnight; hit rate 1.7% among 360,000;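 active = inhibition of at least 50% at 20 µM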
# KKLEB tox: CF airway cell cytotoxicity counter-screen. KKLEB CF airway cells viability, ATPlite luminescence, overnight; active compounds read low; cells stimulated with P. aeruginosa culture filtrate. activity change (cytotoxicity), % at 5 µM. hit rate 0.36% among 360,000. AID 602141;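 active = corrected activity change at or below -50% at 5 µM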
# TROY signal inh: inhibitors of TROY-dependent NF-kB signaling; hit rate 0.98% among 360,000; inhibition, % at 10 µM; Q293 LMP1-TROYcd NF-kB luciferase reporter, 4 h; AID 1347056;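 active = compounds whose plate-normalised and pattern-corrected inhibition of the luciferase reporter signal at the single screening dose is 50% or more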
# HIF-2a inh: blocks HIF-2a reporter activity | 786-0 RCC cells HIF-2a reporter, luciferase luminescence, overnight | inhibition, % at 18.8 µM | hit rate 0.72% among 360,000;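 active = inhibition of the luminescence signal of 40% or more relative to plate controls, in a single-dose primary screen at 18.75 µM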
# TWEAK Fn14 block: inhibitors of TWEAK-Fn14 interaction signaling. AID 1159606. hit rate 2% among 360,000. TWEAK-stimulated Fn14 reporter cells, luciferase luminescence, 8 h. inhibition, % at 10 µM; in the data active = inhibition above about 50%
# CF NFkB inh: inhibitors of cystic fibrosis induced NF-kB | KKLEB NF-kB-GFP reporter, PAF-induced, GFP fluorescence overnight | inhibition, % at 5 µM | hit rate 0.86% among 360,000 | AID 588850;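 active = at least 50% inhibition at 5 µM, scaled per plate between neutral and stimulator controls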;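 note: PAF is a Pseudomonas aeruginosa culture filtrate used as stimulus; plate controls were PAF-stimulated DMSO wells for no effect and unstimulated DMSO wells for full effect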
# Starred values were filed as active, the others as inactive; . = no result shown; ! = not confirmed by another sample. Only some compounds are listed: those with a hit (about 4% of all), similar ones and a draw of the others.
SMILES,Peg3 prom inh,KKLEB tox,TROY signal inh,HIF-2a inh,TWEAK Fn14 block,CF NFkB inh
CC(C)(C)c1cc(NC(=O)C2CCCO2)no1 (configuration not stated),-127.3,4.5,60.7*,-186.2,64.7*,6.4
CC(=O)c1cccc(NC(=O)Nc2ccc3c(c2)N(C)C(=O)CS3)c1,28.6,-14.8,67.9*,-54.9,82.5*,61.3*
CCCCNc1c(-c2ccc(OC)c(SC(C)CC)c2)nc2ccc(Cl)cn12 (configuration not stated),5.7,-0.6,-13.8,-36.5,-3.9,-3.8
CC(=O)Nc1cccc(NS(=O)(=O)c2cc3c4c(c2)CCN4C(=O)CC3)c1,-6.3,1.7,2.3,11.5,-3.1,4.8
Cc1ccc2[nH]c(=O)c(CN(CCCN(C)C)C(=S)NCCc3ccccc3)cc2c1,56.2*,1.3,-4.8,2.2,-5.6,3.0
CCNC(=O)N(C)c1c(CC)nc2ccc(C(=O)Nc3cccc(OCC(=O)N(C)C)c3)cn12,6.9,-0.4,-2.3,6.4,-1.6,-2.2
O=[N+]([O-])c1ccc2nc(/C=C/c3ccc(Cl)cc3)[nH]c2c1,-127.8,1.0,70.8*,-377.0,76.1*,2.6
Cc1ccc(C)c2c1CCCC2=O,1.6,-4.3,0.7,13.2,3.3,20.2
COc1ccc(NC(=O)C2(C)Cc3c(-c4cccc(C(N)=O)c4)ccnc3O2)cn1 (configuration not stated),27.9,-8.4,-1.4,18.7,-2.6,9.7
CCNS(=O)(=O)c1ccc(CCC(=O)Nc2cc(Cl)ccc2Oc2ccccc2)cc1,63.3*,-14.1,27.2,23.9,44.2,14.7
Cc1cc(C)n2nc(C(=O)NCc3cccc(C(F)(F)F)c3)nc2n1,2.2,-8.9,51.1*,4.1,-6.6,-17.7
O=c1c2cc(NC(=S)NCCN3CCCCCC3)ccc2nc2n1CCCCC2,11.6,1.2,-13.1,3.7,8.4,17.2
C[C@@H](NC(=O)c1[nH]cnc1C(=O)Nc1ccon1)c1ccccc1,2.0,-0.3,3.6,18.6,32.3,-2.2
O=C(CC1Nc2ccccc2NC1=O)Nc1ccc2c(c1)OCO2 (configuration not stated),-53.8,5.1,-70.6,-198.5,-4.0,-10.2
N#CC(=C1C=CC(=NO)C(Cl)=C1)c1ccc(Cl)cc1,15.2,-2.5,26.8,-27.0,64.0*,53.2*
COCCCn1nnnc1SCC(=O)Nc1nc2ccccc2s1,2.2,-1.7,81.3*,-5.4,2.2,5.0
CCc1ccc(-c2nnn(CC(=O)N(C3CCCC3)C3CCS(=O)(=O)C3)n2)cc1 (configuration not stated),-10.3,16.1,-16.6,-2.9,-8.3,-0.5
CC(C)(C)NCC(O)CON=C1c2ccccc2-c2ccccc21 (configuration not stated),84.4*,-0.7,-32.2,24.9,-7.5,-22.9
O=S(=O)(Cc1ccccc1)N1CCNCC1,-0.1,2.3,-17.9,-16.0,7.4,8.7
O=C(Nc1nccs1)c1sc2ccccc2c1Cl,-75.5,-25.9,-0.4,-67.6,67.0*,0.2
O=C(OCc1ccccc1)N(CCCCN(CCCNCc1ccccc1)C(=O)OCc1ccccc1)CCCNCc1ccccc1,108.1*,-90.3*,33.7,89.1*,102.5*,68.5*
O=C(O)/C=C/c1cnc2ccccc2n1,26.0,-2.6,63.7*,11.8,7.5,-2.1
COc1ccc(OC)c(CN2C(=O)c3ccccc3C2c2nnnn2C2CCCC2)c1 (configuration not stated),.,.,-1.4,9.0,13.8,.
CCN1CCN(Cc2ccc(NC(=O)c3cc(NC(=O)C(=O)c4c[nH]c5ccccc45)cc(OC)c3)cc2C(F)(F)F)CC1,93.6*,6.8,-4.3,-85.4,75.5*!,-2.1
N#Cc1c(-c2ccccc2)nc(SCC(=O)N2c3ccccc3Sc3ccccc32)[nH]c1=O,-9.5,-12.7,55.0*,17.2,-27.6,-2.5
SMILES,Peg3 prom inh,KKLEB tox,TROY signal inh,HIF-2a inh,TWEAK Fn14 block,CF NFkB inh
COc1ccc(-c2nn(-c3ccccc3)cc2/C=N/N2C(=O)CSC2=S)cc1,56.6*,-21.0,-33.1,42.6*,61.6*,19.0
O=C(N/N=C\c1cn(-c2ccccc2)nc1-c1ccccc1)c1ccc(Br)o1,-25.7,-3.1,25.2,-85.1,54.7*,-4.2
N=c1c2c(ncn1Cc1ccco1)Oc1c(ccc3ccccc13)C2c1ccccc1 (configuration not stated),80.1*,-31.3,11.7,-51.4,55.5*,33.7
COc1ccc(Cc2nc3ccc(C(=O)NC(C)c4cnn(C)c4)cc3o2)cc1 (configuration not stated),-7.7,3.8,10.7,6.5,1.9,-8.5
N#Cc1ccccc1OCCCN1CCC(C(O)(c2ccccc2)c2ccccc2)CC1,.,.,-1.6,-20.2,-5.2,.
CC[C@H](NC(=O)CC[C@H]1O[C@@H](n2cnc3c(NC(=O)c4ccccc4)ncnc32)[C@H](O)[C@@H]1O)c1ccccc1,0.5,6.9,4.1,15.4,17.1,-9.0
COc1ccc(C(=O)NC(=S)Nc2ccc3[nH]c(=O)[nH]c3c2)cc1,12.5,7.1,7.2,5.3,-19.5,5.6
O=C1CCCC2=C1C1(CCCC1)N=C(Nc1nc3cc(-c4ccccc4)ccc3o1)N2,-10.4,-13.0,-12.0,-81.3,64.3*,35.4
O=C(CN1C(=O)COc2ccccc21)NCCCN1CCCCC1,-2.0,2.1,3.0,1.9,26.8,16.0
NC(=O)C1(C(=O)O)OC1(c1ccc(Cl)cc1)c1ccccc1Cl (configuration not stated),-11.3,7.1,-20.0,3.0,-0.8,-0.6
CCCCc1ccc(NC(=S)N2CCCC2)cc1,-129.0,1.3,3.7,-154.2,12.5,5.7
O=C(N=C1c2ccccc2CN1c1cccc(Cl)c1)c1cccnc1,-106.2,0.3,-56.0,-121.5,17.5,-12.4
COc1cc(NC(=O)Cn2cnc3c(NCc4ccccc4)ncnc32)cc(OC)c1OC,-5.3,-19.0,-13.8,10.8,-23.4,10.9
CC1(c2ccccc2)CCC(=O)NC1 (configuration not stated),11.3,10.5,6.1,8.1,5.7,-22.6
Cc1ccc([N+](=O)[O-])cc1N=Nc1c(-c2ccc([N+](=O)[O-])cc2)[nH]n(C(N)=S)c1=O,48.4,-44.1,64.5*,-29.4,80.9*,-27.3
O=C(c1cc(-c2ccc3c(c2)OCO3)on1)N1CCN(c2ccc(F)cc2)CC1,5.2,-26.4,-22.3,-9.7,-11.1,14.7
CC(C)(C)c1ccc(-c2cc(-c3ccccc3O)[nH]n2)cc1,-69.3,-4.3,83.3*,-29.6,85.1*,-6.7
O=C(N/N=C1\CCc2ccccc21)c1ccccc1Cl,-245.8,-13.8,-34.8,-237.7,-11.9,-12.0
CSc1ccccc1OCc1cc(C(=O)NC2CCOC(C)(C)C2)no1 (configuration not stated),-24.0,32.0,-17.7,-33.5,0.6,-36.0
N#CC(C#N)=C(Nc1ccc(F)cc1)SCc1cccc(Br)c1,20.6,-41.8,33.6,-32.9,39.8,51.3*
Oc1cccc2c(NC(=S)Nc3ccc(OC(F)F)cc3)cccc12,-153.0,14.3,47.6,-158.1,90.8*,-0.5
